This passage reports inhibition results from PubChem BioAssay AID1259343 (VanderVen Lab, College of Veterinary Medicine, Cornell …, 2017).

Molecules are shown by their SMILES. About 2,900 (47%) of roughly 6,200 compounds were called active. Rule as the data show it: active = inhibition above about 50%; inactive = the rest. The set was probably picked from earlier hits. The list shows a part of the results.

This assay is described as follows: Mycobacterium tuberculosis growth inhibition, primary screen (AID 1259343). To be noted: inhibition: at 10 µM, active compounds read high; outcome: 10 uM.
For the molecule `O=C(CN1CCCc2cccc(F)c21)Nc1cccc(F)c1`, the inhibition (as a rule, the change of the read-out against control, counted positive when it falls) was 2.21% (inactive).

`O=C(C=Cc1cccs1)c1cccs1`: the inhibition was 15.1% (inactive).

`O=C(CCl)N1CCN(Cc2cccc3ccccc23)CC1`: the inhibition was 71.9% (active).

With `Cc1nc(COC(=O)c2cc3ccccc3cc2O)oc1C`, the inhibition was 54.9% (active).

As to `Cc1cc(=O)[nH]c(-n2nc(C)cc2NC(=O)c2ccco2)n1`, the inhibition was 101% (active).

For the molecule `COc1ccc(/C=C/c2nc3cc(C)ccc3s2)cc1O`, the inhibition is 23.6% (inactive).

`COc1ccc(-c2ccc(C(=O)NS(C)(=O)=O)c(F)c2)c(F)c1`: the inhibition is 55.6% (active).

In the case of `Cc1cc(C)cc(NC(=O)CCC(=O)c2ccc3ccccc3c2)c1`, the inhibition was 72.2% (active).

`Cc1nn(CO)c(C)c1Sc1ccc(Br)cc1`: the inhibition was 36.4% (inactive).

For the molecule `CCc1c(C)nc(-n2nc(C)cc2NC(=O)c2ccccc2[N+](=O)[O-])[nH]c1=O`, the inhibition is 81.9% (active).

Consider `Cc1ccc(C2=NNC(=NCc3ccc4c(c3)OCO4)SC2)s1`, for which the inhibition was 18.8% (inactive).

On to `CN(Cc1ccccc1O)C(=O)C1CCN(c2ccc(Cl)cn2)CC1`, for which the inhibition is 35.1% (inactive).

Consider `CC(C)c1cccc(Nc2nnc(C(O)c3ccccc3)s2)c1` (centres undefined), for which the inhibition is 68.4% (active).

For the molecule `O=C(Cc1cc(-c2cc3ccccc3o2)on1)NCc1cccs1`, the inhibition is 28.1% (inactive).

With `CC(=O)/C(=N/Nc1ccc(C)cc1)N1CCOCC1`, the inhibition is 94.7% (active).

For `CCN1CCc2c(sc(NC(=O)c3ccc(C(C)=O)cc3)c2-c2nc3ccccc3s2)C1`, the inhibition is 5.96% (inactive).

Regarding `CNC(=O)C(C#N)C(=O)c1sc(-c2ccc(Cl)s2)nc1C` (centres undefined), the inhibition is 54.5% (active).

On to `COc1ccc(N2C(=O)C3N=NN(Cc4ccccc4C)C3C2=O)cc1Cl` (centres undefined), for which the inhibition was -10.3% (inactive).

Take `O=C(CSCc1ccncc1)Nc1ccc(-c2cncnc2)cc1`: the inhibition was 89.9% (active).

For the molecule `O=c1c(-c2ccc(O)cc2)coc2cc(O)cc(O)c12`, the inhibition is 50.5% (active).

Regarding `Fc1cccc(Nc2cc3[nH]c(-c4cccc(F)c4)cc3cn2)c1`, the inhibition was 30.6% (inactive).

As to `O=c1cc(O)c2sc3nc(C4CC4)cc(C(F)(F)F)c3c2[nH]1`, the inhibition is 38.2% (inactive).

`CCOC(=O)c1cccc(NC(=O)NC/C=C(\C)CCC=C(C)C)c1`: the inhibition was 88.1% (active).

Regarding `CCC(C)c1ccc(Nc2nc(C)c(C)s2)cc1` (centres undefined), the inhibition was 41.7% (inactive).

Regarding `CN(C)CCCNc1cc(C(C)(C)C)nc2c(-c3ccccc3)cnn12`, the inhibition was 74% (active).

Consider `O=C1C=CC(=O)N1c1cc(Cl)c(Cl)cc1Cl`, for which the inhibition was 11.4% (inactive).

With `Brc1ccc(NCc2cccs2)cc1`, the inhibition is 6.27% (inactive).

Regarding `CC1=C(C#N)C(C(F)(F)F)(C(F)(F)F)N=C(C2CCCCC2)N1`, the inhibition was 11.3% (inactive).

In the case of `CC(OC(=O)c1ccc(OCc2ccccc2)cc1)c1nnc(-c2ccccc2)o1` (centres undefined), the inhibition was 26.8% (inactive).

For the molecule `O=C(NCCOc1ccccc1F)C12CC3CC(CC(C3)C1)C2`, the inhibition was 31.1% (inactive).

As for `CCCC(=O)NC(=S)Nc1ccc2nn(-c3ccccc3)nc2c1`, the inhibition is 79.1% (active).

For `CCc1c(C)nc(-n2nc(C)cc2NC(=O)C(CC)c2ccccc2)[nH]c1=O` (centres undefined), the inhibition was 12.6% (inactive).

`CN(C(=O)/C=C/c1ccc([N+](=O)[O-])s1)c1ccccc1`: the inhibition was 6.56% (inactive).

Regarding `CC(C)CSc1ncnc2c1cnn2-c1ccccc1`, the inhibition is 59.5% (active).

As for `CC1(Oc2ccccc2-c2ccno2)CCN(Cc2ccc(-c3ccccc3)o2)C1` (centres undefined), the inhibition is 25.5% (inactive).

`NC(=S)N=Nc1ccc(NN=C(N)N)cc1`: the inhibition was 101% (active).

For `CC(C)c1ccc(NS(=O)(=O)C2CC2)cc1`, the inhibition was 30.9% (inactive).

As to `O=C(c1c(F)cccc1Cl)N1CCC(c2nc(-c3ccc(F)c(F)c3)no2)CC1`, the inhibition is 88.5% (active).

Turning to `O=C1CSC(=NN=C2NC(=O)C(CC(=O)Nc3ccc(Br)cc3)S2)N1` (centres undefined), the inhibition was 18.9% (inactive).

Turning to `COc1ccc(CC(N)c2csc(Nc3nncc4ccccc34)n2)cc1` (centres undefined), the inhibition is 91.7% (active).

For the molecule `CC1CCC(C(C)C)c2[nH]nc(-c3ccccc3O)c21` (centres undefined), the inhibition was 4.33% (inactive).

Consider `Fc1ccc(-c2noc3nc(OCc4ncccn4)ccc23)cc1`, for which the inhibition was 46% (inactive).

`Cn1c(=O)c([N+](=O)[O-])c(N2CCN(Cc3cccc4ccccc34)CC2)c2ccccc21`: the inhibition is 59% (active).

As to `CCc1cc(OCc2ccc(C(N)=O)cc2)ccc1Cl`, the inhibition was -54% (inactive).

For `Cc1ccc(C)c(COc2cccn3c(CCNC(=O)COCc4ccccc4)cnc23)c1`, the inhibition is 33.6% (inactive).

On to `CN(Cc1ccco1)C(=O)NCCc1cccc(Cl)c1`, for which the inhibition is 49.7% (inactive).

In the case of `CC(=O)Nc1ccc(OCc2cccc(C(F)(F)F)c2)cc1`, the inhibition is 57.6% (active).

For the molecule `Cc1ccc(F)cc1NC(=O)CN(C)Cc1ccccc1F`, the inhibition was 86.7% (active).

For the molecule `CN1CCCc2cc(NC(=O)NCCC(=O)NC3CCCC3)ccc21`, the inhibition is 0.23% (inactive).

In the case of `NC(=NC1C2CC3CC(C2)CC1C3)Nc1ccc(I)cc1` (centres undefined), the inhibition was 42.8% (inactive).

For the molecule `CC(Oc1ccc(Cl)cc1)C(=O)NC(C)c1cccs1` (centres undefined), the inhibition is 94.5% (active).

`C=CCNC(=O)C=Cc1cccs1`: the inhibition was 92.6% (active).

On to `CN(N=Cc1sc2ccccc2c1O)c1ccccc1`, for which the inhibition is -9.99% (inactive).

Consider `O=C1N=c2ccccc2=C1N=Nc1nc(O)c(-c2c(O)[nH]c3ccccc23)s1`, for which the inhibition is -14% (inactive).

Turning to `CC(=NNC(=S)NC1CCCCC1)c1ccc(C)o1`, the inhibition was -13.8% (inactive).

Regarding `CN=c1scc(C)n1N=C(C)c1cccc(F)c1`, the inhibition is 15.2% (inactive).

For the molecule `CCOC(=O)C(C#N)=NNc1sc(C(=O)OCC)c(C)c1C(=O)OCC`, the inhibition was -20.8% (inactive).

Take `O=S(=O)(Nc1ccc(OC(F)F)c(Cl)c1)c1ccc(Cl)s1`: the inhibition was 79.2% (active).

Take `Cc1cc(NC(=O)C(C)(C)Oc2ccc(Cl)cc2)n(-c2nc(C)c(C)c(=O)[nH]2)n1`: the inhibition is 100% (active).

On to `Cc1ccc(C)c(C(C)CNC(=O)c2cnccn2)c1` (centres undefined), for which the inhibition was 21.5% (inactive).

With `Cc1nc(NC(=O)c2c(C)nn(CC(C)C)c2Cl)sc1C`, the inhibition was 12.5% (inactive).

Regarding `COC(=O)c1cnc(Nc2nc(C(N)c3ccccc3Cl)cs2)nc1C(F)(F)F` (centres undefined), the inhibition was 94% (active).

With `O=C(Cn1ncc(Cl)c(Cl)c1=O)c1cc(F)ccc1F`, the inhibition is -50.8% (inactive).

For the molecule `Cc1nonc1C(=O)N1CCCC(C(=O)c2ccc(Oc3ccccc3)cc2)C1` (centres undefined), the inhibition was 13.8% (inactive).

`Cc1ccc(NS(=O)(=O)c2cccc(C(F)(F)F)c2)c([N+](=O)[O-])c1`: the inhibition was 77.1% (active).

`CC(NS(=O)(=O)c1ccc(Cl)cc1)C1CC2CCC1C2` (centres undefined): the inhibition was -15.9% (inactive).

`C=CCSc1nnc(NC(=O)c2cc(Br)ccc2Cl)s1`: the inhibition was 9.41% (inactive).

On to `FC(F)(F)c1cccc(N2CCC(N=Cc3ccccn3)=N2)c1`, for which the inhibition is 93.2% (active).

With `S=C(NNc1ccccc1)NC12CC3CC(CC(C3)C1)C2`, the inhibition is 84.2% (active).

With `CNC(=O)Cc1ccc(-c2cc(OC)ccc2F)cc1`, the inhibition is 57.2% (active).

For the molecule `c1ccc(-c2cnnc(N3CCCCCCC3)n2)cc1`, the inhibition was 48.8% (inactive).

On to `COc1cccc(-c2cnnc(N3CCC(OCc4ccccc4)CC3)n2)c1`, for which the inhibition was 30.1% (inactive).

Regarding `Cc1cc(C(O)c2ncc(-c3ccc(Cl)cc3)[nH]2)ccc1F` (centres undefined), the inhibition is 84.8% (active).

In the case of `O=S(=O)(Nc1ccc(Br)cc1Br)c1ccc(Cl)s1`, the inhibition is 86.1% (active).

With `Cc1ccccc1C(=O)Nc1cc(-c2ccco2)nn1-c1nc(C)c(C)c(=O)[nH]1`, the inhibition is -10.1% (inactive).

Take `Cc1cc(C(C)(C)CC(C)(C)C)ccc1OCCOCC[N+](C)(C)Cc1ccccc1`: the inhibition is 87.5% (active).

As for `O=C(CCc1cccs1)N1CCN(CC2CCCO2)CC1` (centres undefined), the inhibition was -26.7% (inactive).

`CC(=NNC(N)=S)C1=CC(C)(C)CCC1`: the inhibition was 90.9% (active).

As for `COc1ccc(-c2cc(Nc3ccc(NC(=O)OC(C)(C)C)cc3)ncn2)cc1`, the inhibition is 4.04% (inactive).

Turning to `O=C(NCCc1ccccc1)c1c(O)nc2sccn2c1=O`, the inhibition was 1.99% (inactive).

In the case of `Cc1cc2ncn(Cc3ccc(C(C)C)cc3)c2cc1C`, the inhibition is -9.75% (inactive).

With `CN1c2ccccc2-c2nc3ccccc3n2C1c1ccco1` (centres undefined), the inhibition is 24.8% (inactive).

In the case of `O=C(O)C1Nc2c(Cl)cc(Cl)cc2C2C=CCC12` (centres undefined), the inhibition is 101% (active).

Take `Nc1ccccc1Cc1ccc(O)cc1`: the inhibition was 30.5% (inactive).

Consider `CCOC(=O)C(C)Sc1ncnc2c1nnn2Cc1ccc(F)cc1` (centres undefined), for which the inhibition was 64.3% (active).

Regarding `O=c1ccc(-c2cccc(Br)c2)nn1Cc1cccc(F)c1`, the inhibition is 48.5% (inactive).

As for `O=C(CCl)Nc1nc(-c2ccccc2Cl)cs1`, the inhibition is 97.7% (active).

As for `CCOc1ccc(OCCOc2cccc(C(F)(F)F)c2)cc1`, the inhibition is 84.9% (active).

As to `O=C(NCc1ccc(Cl)cc1)c1c(O)nc2ccccn2c1=O`, the inhibition was 25.1% (inactive).

On to `O=C(Nc1cnc(-c2ccccc2)nc1)C1CCCC1`, for which the inhibition is 48.4% (inactive).

For `N#Cc1ccc(CNc2ccc(F)cc2Cl)cc1`, the inhibition was -56.2% (inactive).

As for `O=S(=O)(NCC1(c2ccccc2)CC1)N1CCCCCC1`, the inhibition was 16.5% (inactive).

With `O=S1(=O)CCN2N=C(SCc3ccc(Cl)cc3)SC2=N1`, the inhibition is 2.87% (inactive).

Take `Cc1nn(C(C)(C)C)c(C)c1C(=O)NCC1CCCCCCC1`: the inhibition was 80.2% (active).

For the molecule `Cc1nc(-n2nc(-c3cccs3)cc2NC(=O)C2CC2)[nH]c(=O)c1C`, the inhibition is -19.4% (inactive).

With `COc1ccccc1CC(=O)N1CCC(n2nc(-c3ccccc3)cc2-c2ccccc2)CC1`, the inhibition was 59.7% (active).

As for `CCN(CC)C(=O)COC(=O)c1cc(-c2cc(C)sc2C)nc2onc(C)c12`, the inhibition was -34.1% (inactive).

As to `Cc1cc(N2CCCC2)ccc1NC(=O)CCl`, the inhibition is 1.87% (inactive).

Consider `CCc1cc(=O)[nH]c(-n2nc(C)cc2NC(=O)c2ccccc2)n1`, for which the inhibition was 102% (active).

`CCOC(=O)c1c(NC(=O)c2c(F)c(F)c(F)c(F)c2F)sc2c1CCN(c1ccc(Cl)nc1)C2`: the inhibition is 61.8% (active).

Take `CC(C)N=C1NN=C(c2c[nH]c3ccccc23)C(c2ccccc2)S1` (centres undefined): the inhibition was 2.32% (inactive).

Take `CC(=NNC(=S)NC(C)C)c1ccc(C(C)(C)C)cc1`: the inhibition was 5.89% (inactive).

Take `CC(C)CCNc1nc(C(=O)OC(C)C(N)=O)cs1` (centres undefined): the inhibition was 20.4% (inactive).

Consider `CC(=O)Nc1ccc(C(=O)NC2CCC3CCCCC3C2)cc1` (centres undefined), for which the inhibition was -37.5% (inactive).
